Data on 37 molecules can be found in the supplement of paper PMC12669032.

Each structure is given as a SMILES string. Several values for one entry are separate records, joined by “and”; a condition that tells them apart may be missing. Identical values can stand only once. Values without a mark were called inactive.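 Rule for the calls: active = AUC reduced over 20% with Padj below 0.05 in at least 2 of 3 replicates; inactive = otherwise.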

The subject of one experiment is Roseburia intestinalis. Kind of experiment: growth AUC relative to DMSO control (median of replicates) (fraction); higher = more growth (less inhibition), active = hit call of the paper. As to conditions: 20 µM; 24 h. An outline of the steps:
(§1)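 Area under the growth curve was normalised to the plate median of solvent-only wells, except on the industrial chemical plate, where row and column medians were used. Curves came from gut bacterial monocultures grown anaerobically at 37 °C in mGAM with 20 µM compound (1% DMSO), starting at OD600 0.05 and read at OD600 every hour for 24 h. The minimum OD of each curve was set to 0, and values are medians of three biological replicates grown on separate days.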

The subject of the next experiment is Streptococcus salivarius. The experiment is described as above. As to conditions: 20 µM; 24 h. The method, boiled down:
as §1

For `COC[C@H](C)N(C(=O)CCl)c1c(C)csc1C`, the “growth AUC” value is 0.966 with Roseburia intestinalis and 1.04 with Streptococcus salivarius.

Turning to `OC(c1ccc(Cl)cc1)(c1ccc(Cl)cc1)C(Cl)(Cl)Cl`, the results for the “growth AUC” value in the experiment on Roseburia intestinalis and in the experiment on Streptococcus salivarius were 0.891 and 0.874, respectively.

For the molecule `O=P(Oc1ccccc1)(Oc1ccccc1)Oc1ccccc1`, the “growth AUC” value in the experiment with Roseburia intestinalis was 0.937; with Streptococcus salivarius, 0.957.

For the molecule `CNC(=O)ON=C(CSC)C(C)(C)C`, the “growth AUC” value with Roseburia intestinalis and in the experiment on Streptococcus salivarius was 1.02 each time.

With `O=S1OC[C@@H]2[C@H](CO1)[C@]1(Cl)C(Cl)=C(Cl)[C@@]2(Cl)C1(Cl)Cl` (some centres undefined), the “growth AUC” value in the experiment on Roseburia intestinalis is 0.954 and 0.949; with Streptococcus salivarius, 0.954 and 0.864.

As to `COP(=S)(NC(C)C)Oc1ccc(C)cc1[N+](=O)[O-]` (centres undefined), the “growth AUC” value in the experiment with Roseburia intestinalis is 1.01; with Streptococcus salivarius it was 1.02.

Take `COC(=O)NC(=S)Nc1ccccc1NC(=S)NC(=O)OC`: the “growth AUC” value is 0.979 in the experiment on Roseburia intestinalis and 0.98 in the experiment on Streptococcus salivarius.

For the molecule `CN(C)C(CSS(=O)(=O)[O-])CSS(=O)(=O)[O-].[Na+].[Na+]`, the “growth AUC” value was 1.24 with Roseburia intestinalis and 0.961 in the experiment on Streptococcus salivarius.

As for `COP(=O)(OC)O/C(=C/Br)c1ccc(Cl)cc1Cl`, the “growth AUC” value in the experiment on Roseburia intestinalis was 1.02; in the experiment with Streptococcus salivarius, 1.

In the case of `Nc1nc(N)[nH]c(=O)n1`, the “growth AUC” value in the experiment on Roseburia intestinalis was 0.981; in the experiment on Streptococcus salivarius, 1.

Take `CN(C)C(=O)Nc1cccc(OC(=O)NC(C)(C)C)c1`: the entries for the “growth AUC” value in the experiment on Roseburia intestinalis and with Streptococcus salivarius were 1.05 and 0.975, respectively.

Regarding `CCCOCC(=Nc1ccc(Cl)cc1C(F)(F)F)n1ccnc1`, the “growth AUC” value is 0.805 with Roseburia intestinalis and 0.982 in the experiment on Streptococcus salivarius.

As to `O=c1[nH]c2c(c(=O)n1C1CCCCC1)CCC2`, the figures for the “growth AUC” value in the experiment on Roseburia intestinalis and in the experiment on Streptococcus salivarius were 0.982 and 0.998, respectively.

Consider `C=CCOC(=O)C(C)(C)OC(=O)c1cc(-n2c(=O)cc(C(F)(F)F)n(C)c2=O)ccc1Cl`, for which the “growth AUC” value in the experiment with Roseburia intestinalis is 0.994; with Streptococcus salivarius, 0.98.

For the molecule `COC(=O)COc1cc(Cl)c(Cl)cc1Cl`, the “growth AUC” value in the experiment with Roseburia intestinalis is 0.996; with Streptococcus salivarius, 1.01.

With `N#Cc1nn(-c2c(Cl)cc(C(F)(F)F)cc2Cl)c(N)c1S(=O)C(F)(F)F` (centres undefined), the “growth AUC” value with Roseburia intestinalis is 0.914; in the experiment on Streptococcus salivarius it was 0.811.

Regarding `CN(C)C(=O)Nc1cccc(C(F)(F)F)c1`, the “growth AUC” value in the experiment on Roseburia intestinalis was 0.979; with Streptococcus salivarius, 0.991.

As for `COc1nc(C)nc(NC(=O)NS(=O)(=O)c2ccccc2Cl)n1`, the entries for the “growth AUC” value in the experiment with Roseburia intestinalis and in the experiment on Streptococcus salivarius were 0.995 and 0.992, respectively.

As to `COP(=S)(OC)Oc1ccc([N+](=O)[O-])c(C)c1`, the results for the “growth AUC” value with Roseburia intestinalis and in the experiment with Streptococcus salivarius were 0.949 and 0.991, respectively.

`N#Cc1c[nH]cc1-c1cccc2c1OC(F)(F)O2`: the “growth AUC” value with Roseburia intestinalis is 1.07; in the experiment on Streptococcus salivarius, 0.962.

In the case of `CNC(=O)O/N=C(\C)SC`, the results for the “growth AUC” value in the experiment on Roseburia intestinalis and in the experiment with Streptococcus salivarius were 0.994 and 0.973, respectively.

Regarding `CNC(=O)O/N=C/C(C)(C)S(C)(=O)=O`, the results for the “growth AUC” value with Roseburia intestinalis and with Streptococcus salivarius were 1.02 and 1.04, respectively.

`O=C(Nc1ccccc1)Nc1ccnc(Cl)c1`: the “growth AUC” value in the experiment on Roseburia intestinalis was 0.896; in the experiment with Streptococcus salivarius it was 0.844.

On to `CCOC(=O)C(SP(=S)(OC)OC)c1ccccc1` (centres undefined), for which the “growth AUC” value in the experiment on Roseburia intestinalis was 1.03; with Streptococcus salivarius it was 1.

As for `CCOP(=S)(NC(C)CC)Oc1cc(C)ccc1[N+](=O)[O-]` (centres undefined), the “growth AUC” value was 1.01 in the experiment with Roseburia intestinalis and 0.976 in the experiment on Streptococcus salivarius.

Take `O=C(Nc1ccccc1)c1ccccc1I`: the “growth AUC” value was 1 in the experiment with Roseburia intestinalis and 1.03 in the experiment on Streptococcus salivarius.

On to `CCN(CC)C(=O)C(C)Oc1cccc2ccccc12` (centres undefined), for which the results for the “growth AUC” value with Roseburia intestinalis and with Streptococcus salivarius were 1.08 and 0.959, respectively.

Regarding `CCOP(=O)(SC(C)CC)N1CCSC1=O` (centres undefined), the “growth AUC” value with Roseburia intestinalis is 1.03; in the experiment with Streptococcus salivarius, 1.02.

In the case of `CNC(=O)/C(=N\OC)c1ccccc1Oc1ccccc1`, the figures for the “growth AUC” value in the experiment with Roseburia intestinalis and with Streptococcus salivarius were 0.995 and 0.999, respectively.

Turning to `O=C1C2(Cl)C3(Cl)C4(Cl)C(Cl)(Cl)C5(Cl)C3(Cl)C1(Cl)C5(Cl)C24Cl` (centres undefined), the “growth AUC” value with Roseburia intestinalis is 0.0478 (active); in the experiment with Streptococcus salivarius, 0.0301 (active).

Regarding `CCC(C)n1c(=O)[nH]c(C)c(Br)c1=O` (centres undefined), the “growth AUC” value is 0.975 in the experiment on Roseburia intestinalis and 0.901 in the experiment on Streptococcus salivarius.

Turning to `CN1CSC(=S)N(C)C1`, the “growth AUC” value is 1.03 with Roseburia intestinalis and 0.983 in the experiment on Streptococcus salivarius.

Regarding `CCOP(=S)(OCC)Oc1cc(C)nc(N(CC)CC)n1`, the “growth AUC” value is 0.941 in the experiment with Roseburia intestinalis and 1 with Streptococcus salivarius.

Consider `Oc1ccc(-c2ccccc2)cc1`, for which the “growth AUC” value with Roseburia intestinalis is 0.947; in the experiment on Streptococcus salivarius, 0.968.

Consider `O=C(NCCc1ncc(C(F)(F)F)cc1Cl)c1ccccc1C(F)(F)F`, for which the figures for the “growth AUC” value in the experiment on Roseburia intestinalis and with Streptococcus salivarius were 0.987 and 1.01, respectively.

On to `CN(C)C(CSS(=O)(=O)[O-])CSS(=O)(=O)O.[Na+]`, for which the figures for the “growth AUC” value in the experiment on Roseburia intestinalis and in the experiment on Streptococcus salivarius were 1.06 and 0.979, respectively.

Consider `Clc1ccc(C(c2ccc(Cl)cc2)C(Cl)(Cl)Cl)cc1`, for which the “growth AUC” value with Roseburia intestinalis is 0.941; with Streptococcus salivarius, 0.897.
